# Compounds with a hit are over-represented: about 4.1% of the library has one in this group of screens.
# MRP-1 activ = H69AR viability gain despite doxorubicin, primary screen, MRP-1 activator project, H69AR cells, CellTiter-Glo. 0.61% of 140,000 active. AID 799, 2007. viability increase, % at 10 µM. viability rescue;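 active = viability gain under doxorubicin at or above a set limit, the compound median plus 3 SD, cut at about 4.7% in these data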;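 also: MRP-1 overexpressing cells given doxorubicin 25 µM after compound pretreatment; 18-22 h compound pretreatment then 72 h with doxorubicin before readout; 0% = doxorubicin-only wells and 100% = vehicle-treated cells without doxorubicin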
# PTK2B oligo ant = antagonists of Pyk2 self-association, primary screen, Q293 cells, FERM NanoBiT luminescence, HTS; z-score (the deposit names both 25 µM and 10 µM); Protein-tyrosine kinase 2-beta (Homo sapiens), Q14289; 0.83% of 99,000 active; active compounds read low; AID 1347419, 2020;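 active = Z-score of -3 or lower, scaled per plate to the spread of control and sample wells; inactive = z-score above -3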;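 also: negative z-score means lost luminescence so less FERM oligomerization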
# MRP reversal = reversal of MRP1-mediated doxorubicin resistance, primary screen, H69AR cells, doxorubicin co-treatment; H69AR cells + 2 uM doxorubicin, CellTiter-Glo, 72 h; differential viability (reversal), % at 10 µM; 0.04% of 85,000 active;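 active = viability drop by adding the cancer drug above about 55%, with treated viability meeting a 40% cutoff, limit read from the data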;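 also: viability without doxorubicin minus viability with 2 µM doxorubicin for each compound; larger differential means the compound sensitizes cells more to doxorubicin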
# CD11b adhes enh = enhancers of CD11b/CD18 adhesion to fibrinogen, primary screen, K562 cells, luminescence | 0.07% of 93,000 active | ATPlite luminescence | activation, % at 10 µM | AID 1499, 2009;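 active = 10 µM primary screen giving 50% or more activity, confirmed by 40% or more on retest at that dose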
# CD11b adhes inh = inhibitors of CD11b/CD18 adhesion to fibrinogen, primary screen, K562 cells, luminescence; Integrin beta-2 (Homo sapiens) + Integrin alpha-M (Homo sapiens), P05107+P11215; ATPlite luminescence; Mn2+ added to activate the integrin; inhibition, % at 10 µM; 0.54% of 93,000 active; AID 1497, 2009;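 active = primary inhibition of 50% or more at 10 µM, then 40% or more on retest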
# Cav32 inh = Cav3.2 calcium influx blockers – cell-based, Fluo-4 calcium fluorescence, FDSS, MLSMR library, primary screen; Cav3.2-expressing cells; active compounds read low; B-score at 10 µM; 4% of 100,000 active;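 active = single-dose well whose peak fluorescence ratio is a statistical outlier from its plate by either plate-standardised score or position-corrected B-score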
# * hit, by the source's call; nt = no result shown.
SMILES,MRP-1 activ,PTK2B oligo ant,MRP reversal,CD11b adhes enh,CD11b adhes inh,Cav32 inh
CCC(C)(C)C(=O)Nc1ncc(S(=O)(=O)c2ccc([N+](=O)[O-])cc2)s1,-5.2,-0.55,-13.8,-4.9,28.2,-5.17*
N#C/C(=C\c1ccc(Cl)cc1)c1nc2ccccc2o1,2.0,nt,nt,-3.7,13.0,nt
CCOc1ncccc1C(=O)Nc1ccccc1C(=O)NCc1ccc2c(c1)OCO2,-1.6,-0.68,21.4,-1.8,-18.0,0.338
CCn1c(SCc2ccccc2)nnc1-c1cccs1,-1.0,-0.91,-4.0,nt,nt,-0.472
Cc1ccc2nc(Cl)c(C3CC(c4cccs4)=NN3S(C)(=O)=O)cc2c1 (stereo unspecified),-2.5,nt,nt,nt,nt,nt
COc1ccc(CCN2CCC(Nc3nc4ccccc4n3Cc3ccc(F)cc3)CC2)cc1,-4.1,nt,-0.1,nt,nt,-4.96*
Cc1ccc(C(=O)CC2(O)C(=O)N(Cc3ccccc3Cl)c3ccccc32)o1 (stereo unspecified),-2.3,-0.49,-18.4,0.4,24.9,-5.62*
Cc1ccccc1-c1noc(C2CCCCC2)n1,0.4,0.82,11.9,0.6,0.2,-0.0656
COc1cc(C(=O)Nc2nc3ccc(S(=O)(=O)N4CCOCC4)cc3s2)cc(OC)c1OC,-4.3,-2.19,-11.3,12.0,2.2,0.148
O=C(Nc1ccc2c(c1)OCCO2)c1cc2sccc2n1Cc1ccc(F)cc1,-5.0,-3.11*,-2.7,nt,nt,-1.92
CN1CCN(S(=O)(=O)c2ccc3c(c2)OCCO3)CC1,-0.4,0.2,3.5,1.8,-4.0,-0.304
CCOc1cc(/C=C(/C#N)C(=O)Nc2ccc(O)cc2)cc(Br)c1O,-4.6,-2.13,nt,-4.6,49.9,-7.94*
O=C(Cc1c(O)c2ccccc2[nH]c1=O)NCc1ccccc1F,-1.5,1.75,5.7,3.2,40.0,nt
Cc1ccc(CC(=O)N2CCN(c3cccc(C(F)(F)F)c3)CC2)cc1,-2.7,-0.21,23.6,2.0,-3.8,-5.36*
CCOC(=O)c1ccc(NC(=O)CN(c2ccc(C)cc2)S(=O)(=O)c2c(C)n[nH]c2C)cc1,0.0,-3.38*,-21.9,-5.7,-15.4,nt
C=CCn1c(SCC(=O)NCCCC)nc2scc(-c3ccco3)c2c1=O,-2.5,0.5,0.7,nt,nt,-2.74*
CN(C)S(=O)(=O)c1ccc(C(=O)N2CCCC2c2nc3ccccc3s2)cc1 (stereo unspecified),-2.9,-0.39,2.2,nt,nt,1.27
Cc1cccc(NS(=O)(=O)c2cc(C(=O)OC(C)C(=O)NCc3ccc4c(c3)OCO4)ccc2C)c1 (stereo unspecified),4.8*,nt,nt,-2.4,-7.9,nt
Cc1ccc2nc(N/N=C/c3ccccc3F)nc(-c3ccccc3)c2c1,2.0,nt,nt,3.7,-1.3,nt
CC(=O)c1sc(NC(=O)C2(F)C(F)(F)C(F)(F)C(F)(F)C(F)(F)C2(F)F)nc1C,-2.8,-2.37,-10.0,-10.1,102.1*,-4.01*
CC(Oc1ccc(Cl)cc1)c1ccnn1S(=O)(=O)c1ccccc1 (stereo unspecified),-3.9,-0.1,nt,7.4,-3.6,-6.06*
CCOC(=O)/C=c1\s/c(=C\c2ccc3c(c2)OCCO3)c(=O)n1CC(=O)NCC1CCCO1 (stereo unspecified),1.0,-1.2,3.5,5.2,14.9,-0.46
O=C(Nc1nc(-c2ccc(F)cc2)cs1)C1CCCO1 (stereo unspecified),0.4,nt,nt,nt,nt,nt
COc1ccc(N2C(=O)CCC(C(=O)O)C2c2ccc(F)cc2)cc1 (stereo unspecified),1.4,0.74,13.3,2.2,20.9,0.0925
Cc1cc(C)c(N=Cc2c(O)n(-c3nccs3)c(=O)c3ccccc23)c(C)c1,7.5*,nt,nt,13.5,0.5,nt
CCOC(=O)Nc1sc2nc(C)cc(C)c2c1-n1cccc1,-5.0,-0.77,nt,-0.7,-7.2,0.841
Cc1ccccc1-n1ncc2c(SCC(=O)NCc3cccs3)ncnc21,-5.1,0.93,-29.0,-5.9,4.9,-1.31
Nc1cc(-c2ccc(Br)cc2)nn1S(=O)(=O)c1ccccc1,-0.7,nt,7.8,5.1,-10.8,-0.0316
CCOC(=O)c1ccc(NC(=O)CCc2nc(-c3ccccc3Cl)no2)cc1,-4.8,-0.64,-41.8,-3.1,49.9,-3.78*
Cc1ccc(C(=O)CC2(O)C(=O)N(CCc3ccccc3)c3ccc(Br)cc32)o1 (stereo unspecified),-1.4,-1.51,11.1,3.1,nt,-7.13*

# From PubChem
